Tau fibril FP – qHTS for Inhibitors of Tau Fibril Formation, Fluorescence Polarization; Microtubule-associated protein tau (Homo sapiens), P10636; K18 P301L tau heparin fibrillization, Alexa594 FP, 6 h; AID 1468, 2008; Potency, µM (highest dose often 57.7 µM), for inactives: at the highest dose activity, negative = inhibition, actives largely listed as inhibitors; 280,000 tested, 0.39% active; further: potency means the concentration at half of the fitted maximal effect; nearly all actives have a fitted effect of over 55% in size
Target sequence (P10636 561-689 P618L limits assumed): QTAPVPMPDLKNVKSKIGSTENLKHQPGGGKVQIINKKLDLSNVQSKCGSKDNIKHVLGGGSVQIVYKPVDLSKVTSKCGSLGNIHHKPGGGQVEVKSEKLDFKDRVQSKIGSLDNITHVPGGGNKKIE
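Compound effects on tau fibrillization are measured by Alexa 594 fluorescence polarization (ex 555, em 632 nm). K18 P301L tau is used at 15 uM with 0.24 uM labeled tracer, and 20 uM heparin induces aggregation over 6 hr at 37 C.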
Tau ThT inhib – qHTS for Inhibitors of Tau Fibril Formation, Thioflavin T Binding. recombinant tau K18 P301L, heparin-induced fibrillization, ThT fluorescence. Microtubule-associated protein tau (Homo sapiens), P10636. Potency, µM (titrated, usually from 57.4 µM), without a hit: at the top dose activity, negative = inhibition, actives largely listed as inhibitors. 270,000 tested, 2.1% active; further: potency means the concentration at half of the fitted maximal effect; nearly all actives have a fitted effect of over 55% in size
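Tau K18 P301L fragment (15 uM unlabeled plus 0.24 uM Alexa 594-labeled) in 100 mM sodium acetate pH 7 with compound, fibrillization induced by 20 uM heparin for 6 hr at 37 C. Thioflavin T (30 uM) added, fluorescence read after 1 hr (ex 450, em 510 nm).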
USP1 inh – Inhibitors of USP1/UAF1: Primary Screen | recombinant USP1/UAF1, Ub-Rhodamine cleavage fluorescence | Potency, µM (titrated, usually from 57.1 µM), for the others: top-dose activity change, negative = inhibition, hits mostly inhibitors | 390,000 tested, 0.23% active | AID 743255, 2014; further: potency means the concentration at half of the fitted maximal effect; nearly all actives have a fitted effect of over 60% in size
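1 nM enzyme complex + cpd, 15 min RT; start with Ub-Rho 150nM final; kinetic fluorescence ex 480/em 540, 6 reads q60 s. Buffer 50mM HEPES pH 7.8, 0.5mM EDTA, 0.1 mg/ml BSA, 1mM TCEP, 0.01% Tween-20.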
Tau fluor counter – Counterscreen qHTS for Inhibitors of Tau Fibril Formation, Fluorescence Polarization | tau K18 P301L Alexa594 fluorescence, heparin fibrillization | Potency, µM (top dose mostly 57.7 µM), inactives show top-dose activity change, negative = decrease | 280,000 tested, 0.93% active | AID 1463, 2008; further: potency means the concentration at half of the fitted maximal effect; nearly all actives have a fitted effect of over 55% in size
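Human tau K18 P301L (15 uM unlabeled, 0.24 uM Alexa 594-labeled) in 100 mM sodium acetate pH 7 with 20 uM heparin, 6 hr at 37 C. ThT 30 uM added, 1 hr ambient; Alexa 594 FP and total fluorescence read at 555/632 nm.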
FBPA coupling cs – qHTS Assay for Inhibitors of Fructose-1,6-bisphosphate Aldolase from Giardia Lamblia: Coupling assay counterscreen | coupling enzyme system counterscreen, AmpLite Red fluorescence | activity change, negative = inhibition, % at 58.2 µM, hits read low | 290,000 tested, 0.67% active; in the data active means activity change below about -30%
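Compounds tested against the coupling enzymes alone at 57.5 uM final; readout was AmpLite Red fluorescence (525/598 nm) after 20 min at RT.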
Starred values were filed as active, the others as inactive; ? = inconclusive; . = no result shown; [ ] = another dose, or the depositor's remark. Compounds with a hit are over-represented: about 2.3% of the library has one in this group of screens. Unless noted, the call rests on the fitted dose curve; in most records, active means well fitted curve in the direction sought with a large enough effect; inconclusive means small, poorly fitted or top-dose-only effect, or another doubt; inactive means no such curve, though single readings can be large; an effect the other way counts as inactive or inconclusive. On the % scale 0 is the no-effect control and ±100 the full control effect.

SMILES | Tau fibril FP | Tau ThT inhib | USP1 inh | Tau fluor counter | FBPA coupling cs
Cc1ccc(C(c2cccc(Br)c2)c2c(C)[nH]c3ccccc23)s1 (configuration not stated) | ? | ? | -23.0% | 5.62µM*[quencher] | .
Oc1[nH]c2ccccc2c1C=Nc1ccc2c(c1)OCCO2 | 16.1% | 11.2µM* | -15.3% | ? | -7.2
Cc1noc(C)c1-c1ccc2ncnc(NC(C)c3ccccc3)c2c1 (configuration not stated) | . | . | . | . | -0.1
Cc1cc(C)c2c(=O)n(CC(=O)NC3CCCC3)sc2n1 | 14.1µM* | 12.6µM* | -11.9% | -23.7% | -0.8
CCCCCC1CC1C(=O)N/N=C/c1ccc(N(C)C)cc1 (configuration not stated) | 4.1% | 15.8µM* | -26.2% | ? | .
COc1cc(NC(=O)CN2C(=O)C(c3ccc(Cl)cc3)=NC23CCCCC3)cc(OC)c1 | ? | 3.2% | -22.8% | ? | .
CN1CCN(C(CNC(=O)c2cccc(F)c2)c2ccc3c(c2)OCO3)CC1 (configuration not stated) | -4.3% | -0.3% | -2.8% | 3.1% | .
CNC1=C(N(C(C)=O)c2ccc(Br)cc2)C(=O)c2ccccc2C1=O | 2.4% | ? | ? | -10.1% | -56.5*
Cc1ccccc1NS(=O)(=O)c1nnc(NC(=O)c2ccco2)s1 | -7.2% | ? | -23.7% | ? | .
COc1cc(NC(=O)N2CCC(CN3CCCCCC3)CC2)cc(OC)c1OC | 0.0% | -11.3% | -22.4% | -8.2% | .
COc1ccc(CNc2oc(-c3cccc4ccccc34)nc2C#N)cc1 | -6.6% | -17.0% | -11.2% | 8.91µM*[quencher] | 3.1
Cc1ccc(NS(=O)(=O)c2cc(N)ccc2Cl)c(C)c1 | 10.0% | -4.5% | ? | -12.6% | -32.7*
Cc1ccc(-n2nc(C(=O)N3CCN(c4ccccc4F)CC3)c(=O)n(C)c2=O)cc1 | 2.7% | -0.5% | ? | -7.3% | .
CC(=O)OCCn1c2nc(=O)[nH]c(=O)c-2nc2cc(C)c(C)cc21 | -11.5% | ? | 28.2µM* | -8.2% | -19.5
Cc1cc(NCc2ccccc2)nc(-c2ccccc2O)n1 | ? | ? | -31.7% | 12.6µM*[quencher] | -1.2
Cc1cccc(C2=NN(c3ccc(Br)cc3)[C@@H](C(=O)N3CCOC3=O)[C@@H]2c2ccccc2)c1 | 2.8% | -20.0% | -23.1% | ? | -4.6
COc1ccc2c(c1)Cc1sc(NC(=O)c3cccc(Cl)c3)nc1-2 | -10.1% | ? | ? | -22.5% | .
Cc1[nH]c2ccccc2c1C(=O)CSC(=S)N1CCCCC1 | 39.8µM* | ? | -24.7% | 22.4µM*[quencher] | -15.2
NC(=O)c1cccc(-c2cc(Nc3ccc(OC(F)(F)F)cc3)ncn2)c1 | 28.2µM* | ? | -16.4% | ? | 0.8
Nc1ccc(Nc2nc(-c3cc4ccccc4oc3=O)cs2)cc1 | 13.3% | ? | 0.6% | 8.91µM*[quencher] | 1.2
O=c1[nH]c(/C=C/c2cccc3ccccc23)nc2ccccc12 | 1.3% | -6.8% | -18.0% | -0.9% | 0.6
Cc1cc(NC2CCCCC2)nc(-c2ccccc2O)n1 | -12.2% | -16.0% | ? | -21.7% | -1.5
CC(=O)c1ccc(N/N=C(/C(N)=O)C2=NC(C)(C)Cc3ccccc32)cc1 | 4.6% | ? | -18.9% | -25.7% | -2.5
Cc1oc2c(c1C(=O)N1CCC(C)CC1)C(=O)c1ccccc1C2=O | -0.1% | -10.8% | ? | -16.7% | -46.4*
CC1=CC(=O)C=C(C)C1=NOS(=O)(=O)c1ccccc1 | ? | 14.1µM* | -24.1% | ? | -87.4*
SMILES | Tau fibril FP | Tau ThT inhib | USP1 inh | Tau fluor counter | FBPA coupling cs
O=C(/C=C/c1ccccc1)c1ccc2c(c1)OCO2 | 13.6% | ? | -19.1% | -7.5% | -3.0
O=C(Nc1ccccc1Cl)Nc1ccccc1Cl | -0.1% | . | -11.6% | -12.3% | 1.5
Cc1cc2nc(-c3ccccc3)cc(=O)n2[nH]1 | 5.5% | -5.8% | -6.1% | -6.2% | -1.6
CC(C)c1ccc(/C=N/N2CCN(c3ccccn3)CC2)cc1 | -6.0% | 12.6µM* | ? | ? | 2.4
CCOC(=O)c1ccc2c(c1)N(CC)C(=O)c1ccccc1S2 | . | . | 3.9% | . | 3.0
CN(C)c1ccc(C(=O)OCC(=O)NC2CCCCCC2)cc1 | 6.3% | -15.2% | -21.9% | -12.0% | 1.6
CCOC(=O)c1sc2ncn(CC(=O)Nc3ccc(OCC)cc3)c(=O)c2c1C | -4.0% | 3.7% | -5.0% | 2.2% | .
CCC(=O)N(C1=C(NC)C(=O)c2ccccc2C1=O)C(C)C | 8.2% | -7.2% | ? | 0.0% | -41.1*
O=C1C2C3C=CC(C3)C2C(=O)N1c1ccc2c(c1)OCO2 (configuration not stated) | ? | 31.6µM* | -14.1% | ? | -3.1
Oc1ccc2ccccc2c1N=Nc1ccc(F)cc1 | -8.6% | ? | -6.3% | -15.9% | 0.0
Cc1ccc(-c2csc(NC(=O)c3cccc([N+](=O)[O-])c3)n2)cc1 | -7.5% | -10.4% | -26.9% | -24.3% | 5.3
N#Cc1nc(-c2cccc3ccccc23)oc1NCC1CCCO1 (configuration not stated) | ? | ? | -2.1% | 15.8µM*[quencher] | -16.0
Nc1cc(N)c(OCC(F)(F)F)cc1OCC(F)(F)F | 12.6µM* | 3.16µM* | 25.1µM* | ? | -49.8*
Cc1cc(C)cc(OCC(=O)N(Cc2ccco2)Cc2ccccc2Cl)c1 | -6.9% | -15.8% | -10.5% | -14.4% | .
COc1ccc(C2CC(=O)c3cc(-c4nc(-c5ccc(Cl)cc5)cs4)c(=O)[nH]c3C2)cc1 (configuration not stated) | -13.8% | ? | -17.2% | -26.4% | .
Cc1coc2c1C(=O)C(=O)c1c-2ccc2c1CCCC2(C)C | ? | 14.1µM* | ? | ? | -39.9*
Nc1c2ccccc2nc2ccccc12 | -5.8% | ? | ? | -9.9% | 4.1
O=C(NC1CC(=O)N(c2ccc(Cl)cc2)C1)c1ccc2c(c1)OCO2 (configuration not stated) | -9.9% | -2.0% | -7.4% | -8.8% | .
O=[N+]([O-])c1ccc2nc(C(O)C(O)c3nc4ccc([N+](=O)[O-])cc4[nH]3)[nH]c2c1 (configuration not stated) | . | . | -7.7% | . | 1.2
CCC(NC(=O)Nc1ccc(O)cc1)(C(F)(F)F)C(F)(F)F | ? | ? | -16.8% | ? | -42.6*
COc1ccc(C)cc1-n1c(C)cc(C=O)c1C | 0.5% | -3.8% | -4.8% | -5.5% | -10.9
CC(C)c1ccc(S(=O)(=O)c2cc3cc(Br)ccc3oc2=O)cc1 | -2.1% | 11.1% | -20.0% | 2.4% | 2.2

Screening data from PubChem BioAssay.
